Glioma ERSR ind = qHTS for Inducers of the Endoplasmic Reticulum Stress Response (ERSR) in Human Glioma: qHTS. Potency, µM, inactives show at the top dose activation, most hits filed as activators. hit rate 0.02% among 420,000. U87-MG GRP78 promoter luciferase reporter, 16 h; note: series mostly up to about 76 µM; % of control where 0% means no effect; nearly all actives have a fitted effect of over 35% in size
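Stably transfected U87-MG human glioma cells carrying a GRP78-based luminescent sensor were seeded at 1000 cells/well, pin-dosed with compounds and incubated 16 h. Luciferase reagent was then added, and end-point luminescence was read after 10 min at room temperature.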
GLP-1R inv ag = qHTS of GLP-1 Receptor Inverse Agonists (Inhibition Mode); Glucagon-like peptide 1 receptor (Homo sapiens), P43220; Potency, µM (series often up to 38.3 µM), for the others: at the top dose activity change, negative = inhibition, actives largely listed as inhibitors; HEK293 GLP-1R CRE-luciferase, luminescence, 24 h; GLP-1R form is constitutively active; hit rate 1.6% among 410,000; AID 624417, 2012; note: % is set by controls: 0 for no effect and ±100 for the full control effect; nearly all actives have a fitted effect of over 55% in size
Target sequence (P43220 whole entry, looked up): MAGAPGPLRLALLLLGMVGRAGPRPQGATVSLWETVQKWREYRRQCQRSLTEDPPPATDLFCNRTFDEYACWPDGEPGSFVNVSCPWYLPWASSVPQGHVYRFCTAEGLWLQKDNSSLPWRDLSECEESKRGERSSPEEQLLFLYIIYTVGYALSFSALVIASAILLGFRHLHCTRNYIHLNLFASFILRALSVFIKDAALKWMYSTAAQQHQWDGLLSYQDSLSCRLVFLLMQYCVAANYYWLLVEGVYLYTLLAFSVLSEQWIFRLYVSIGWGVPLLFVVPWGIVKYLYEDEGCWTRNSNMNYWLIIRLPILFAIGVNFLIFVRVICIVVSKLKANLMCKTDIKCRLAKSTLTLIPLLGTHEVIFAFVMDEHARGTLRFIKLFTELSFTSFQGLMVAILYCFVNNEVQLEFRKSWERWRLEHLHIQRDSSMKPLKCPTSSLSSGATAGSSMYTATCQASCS
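GLP-1R inverse agonism mode: basal reporter luminescence in engineered HEK293 cells measured after one day of compound exposure at 37 deg C, with a 12 min room-temperature detection step.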
PTHR1 agonist = qHTS for PTHR1 Agonists: Primary Screen; Parathyroid hormone/parathyroid hormone-related peptide receptor (Homo sapiens), Q03431; Potency, µM (top dose mostly 115 µM), for the others: at the top dose activation, most hits filed as activators; hit rate 0.075% among 410,000; HEK293 GP2 PTHR1 cells, GloSensor cAMP luminescence, 1 h; note: nearly all actives have a fitted effect of over 55% in size
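HEK-293-derived GP2 cells expressing PTHR1 and a GloSensor cAMP reporter, 3,000/well, plated overnight, given luciferin plus IBMX (each 0.5 mM as added) for 1 h at 37 °C, then compound for 1 h at 37 °C. Luminescence was read after 15 min at room temperature.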
ALOX12 inh = Primary qHTS assay for inhibitors of human arachidonate 12S-lipoxygenase (ALOX12): Round 2; Potency, µM (top dose mostly 108 µM), inactives show top-dose activity change, negative = inhibition, most hits filed as inhibitors; hit rate 1.1% among 580,000; AID 1671190, 2021; purified 12hLO, xylenol orange hydroperoxide absorbance; note: % is set by controls: 0 for no effect and ±100 for the full control effect
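Hydroperoxide product was detected by ferrous iron/xylenol orange as the 573 to 405 nm absorbance ratio. Arachidonic acid at 40 uM (final) was turned over for 30 min at room temperature by 150 nM human 12hLO, pH 7.0 Hepes buffer, after 15 min compound preincubation.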
GLS inh = qHTS for Inhibitors of Glutaminase (GLS); GLS enzymatic activity, qHTS titration; hit rate 0.21% among 410,000; Potency, µM (doses to about 45.5 µM), without a hit: top-dose activity change, negative = inhibition, hits mostly inhibitors; note: % is set by controls: 0 for no effect and ±100 for the full control effect
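Enzyme dispensed in phosphate buffer (45 mM, pH 8.2, 0.02% Tween-20), compounds pinned in, then 1 mM L-glutamine solution and the glutamate oxidase–HRP–Amplex Red mix added; fluorescence read immediately and again after 30 min at room temperature.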
GLP-1R agonist = qHTS of GLP-1 Receptor Agonists | Glucagon-like peptide 1 receptor (Homo sapiens), P43220 | HEK293 GLP-1R CRE-luciferase, luminescence, 4-6 h; cells express a hypersensitive GLP-1R form | Potency, µM (doses to about 45.6 µM), for inactives: top-dose activation, usual class: activators | hit rate 0.007% among 380,000; note: % of control where 0% means no effect
Active calls of the source: *; i = inactive; ? = inconclusive; · = no result given; ! = not confirmed by another sample; [ ] = dose if it differs, or a comment. Sampled rows, rich in hits. Any-hit rate of the full collection: about 2.3%. Calls come from the whole dose curve; as a rule, active = well fitted curve in the direction sought with a large enough effect; inconclusive = small, poorly fitted or top-dose-only effect, or another doubt; inactive = no such curve, though single readings can be large; an effect the other way counts as inactive or inconclusive. Potency is the fitted concentration of half-maximal effect.

SMILES	Glioma ERSR ind	GLP-1R inv ag	PTHR1 agonist	ALOX12 inh	GLS inh	GLP-1R agonist
Cc1cc(C)cc(NC(=O)Nc2cc(-c3ccccc3)nn2C)c1	3%	8.9µM*	-7%	?	9%	22%
N#Cc1ccc(CSc2ccccc2C(=O)Nc2ccc3c(c2)OCCCO3)cc1	·	·	·	14µM*	·	·
CCC1CCCCN1CCCNC(=O)C1CCN(Cc2nc(-c3ccc(Cl)cc3)oc2C)CC1 (configuration not stated)	-10%	13µM*	-23%	·	5%	-7%
Cc1cc(C)[n+](C)n1-c1ccccc1	·	·	·	18µM*	·	·
CCOc1ccc(Oc2ccccc2NC(=O)c2ccoc2)cc1	·	·	·	-11%	·	·
COc1ccc(CNC(=O)c2scnc2C)cc1OC	·	·	·	-32%	·	·
O=C(O)c1ccc(N2Cc3ccccc3C2)cc1O	2%	2%	-30%[57.5 µM]	·	4µM*	-4%
CCC(C)NC(=O)Cc1ccc(S(=O)(=O)N2CCCCC2)cc1 (configuration not stated)	·	·	·	2%	·	·
Cc1[nH]nc2ccc(-c3cncc(OC[C@@H](N)Cc4ccccc4)c3)cc12	·	·	·	7.7µM*	·	·
Cc1ccc(S(=O)(=O)N2CCOCC2)cc1NC(=O)COC(=O)C1(C)CC1(Cl)Cl (configuration not stated)	2%	?	-32%	0%	-1%	-4%
Cn1c(C(O)c2ccc(Cl)cc2)nc(Cl)c1Cl (configuration not stated)	-3%	11µM*	i	0%	6%	-17%
CNC(=S)N/N=C(\C)c1ccc2c(c1)OCO2	-6%	10µM*	i	13%	20%	2%
CSc1ccccc1C(=O)Nc1nc(-c2nc3ccccc3s2)cs1	·	·	·	-17%	·	·
O=S1(=O)NC2(CCCN(CCc3ccccc3)C2)COc2ccccc21 (configuration not stated)	·	·	·	6%[6.33 µM]	·	·
COc1ccc(OC)c(S(=O)(=O)NCC(c2ccco2)N2CCc3ccccc32)c1 (configuration not stated)	-5%	?	-8%	40µM*	26%	-1%
CCOC(=O)c1cccn1C1C(=O)N(Cc2ccc(Cl)nc2)c2ccccc21 (configuration not stated)	·	·	·	-1%	·	·
COc1cc2nc(Nc3ccc(C)c(Cl)c3)nc(N)c2cc1OC	-14%	3.2µM*	-18%	20µM*	0%	0%
COc1cccc(NC(=O)CC2Nc3ccccc3NC2=O)c1 (configuration not stated)	·	·	·	16µM*	·	·
Cc1ccc(NC(=O)c2ccc(S(=O)(=O)N3CCCCCC3)cc2)nc1	1%	?	-30%	-24%	0%	4%
CCOc1ccc(CCN2C(=S)N([C@@H](CC(C)C)CN3CCCC3CN3C(=S)NC[C@@H]3CC(C)C)C[C@@H]2Cc2ccccc2)cc1 (some centres not stated)	-2%	2%	-18%	14µM*	15%	-1%
COc1cc(OC)c(N2CC(C(=O)Nc3c(C)nn(C)c3C)CC2=O)cc1Cl (configuration not stated)	·	·	·	-16%	·	·
Cc1cccc(NC(=O)C(C#N)C(=O)CCc2ccccc2)c1 (configuration not stated)	·	·	·	32µM*	·	·
COc1ccc2cc(/C=C/C(=O)c3cccs3)ccc2c1	·	·	·	34%	·	·
Cn1c(CN2CCN(c3ccccc3NC(=O)Nc3ccccc3)CC2)nc2ccccc21	·	·	·	-28%	·	·
O=C(O)c1[nH]c2ccccc2c1C(c1ccccc1)c1c(C(=O)O)[nH]c2ccccc12	-2%	-3%	-24%	6%	11µM*	-2%
SMILES	Glioma ERSR ind	GLP-1R inv ag	PTHR1 agonist	ALOX12 inh	GLS inh	GLP-1R agonist
Cc1ccc(NC(=S)NCC(C)CSc2ccc(Cl)cc2)cc1 (configuration not stated)	-1%	-16%	i	?	13%	11%
Fc1ccc(/C=N/Nc2ccc(F)cc2)cc1	·	·	·	2.2µM*	·	·
CCN(CC)CC#CCC(O)(c1ccccc1)c1ccccc1	-4%	?	-17%	261%	-15%	4%
Cc1ccc(S(=O)(=O)N/N=C2\C(=O)C3(C)CCC2C3(C)C)cc1 (configuration not stated)	-7%	11%	i	?	-3%	4%
COCCCNC(=S)N1CCC(C(=O)c2ccc(Cl)cc2)CC1	-7%	5.6µM*	-76%	0%	4%	0%
O=C(OCC(=O)c1c[nH]c2ccccc12)c1cc2ccccc2s1	·	·	·	-6%	·	·
C(=N\Nc1nc(-c2ccccc2)cs1)/c1cccnc1	8%	-41%	-35%	?	-6%	-8%
CN(C)CCCN(Cc1ccccc1)C(=S)Nc1cccc(C(F)(F)F)c1	-4%	?	-4%	?	6%	17%
O=c1c2nc(-c3ccsc3)ccc2ncn1-c1ccc(F)cc1F	·	·	·	5%[176 µM]	·	·
CC(C)(C)NC(=O)C(c1ccc(-c2ccccc2)cc1)n1c(=O)c(-c2ccco2)nc2ccccc21 (configuration not stated)	·	?	-29%	40µM*	·	·
Cc1ccc(S(=O)(=O)NC(=O)C2(C)CCN2C(=O)c2cccc(F)c2)cc1 (configuration not stated)	-1%	25%	i	35µM*	10%	-7%
S=C(NNC(=S)Nc1ccccc1)Nc1ccccc1	1%	16%	-21%	?	?	8%
COc1c(OC)c(O)c2c(=O)c(O)c(-c3ccccc3)oc2c1OC	1%	?	-51%	?	26%	-3%
CC(C)(C)NC(=O)Cn1cc(S(=O)(=O)Cc2ccc(F)cc2)c2ccccc21	-4%	-15%	i	-30%	-3%	·
COc1ccccc1CN[C@H]1Cc2ccc(cc2)Nc2cc(ccc2OC)C[C@H](C(=O)NCc2ccccc2)N(C)C1=O	·	·	·	1%	·	·
COc1ncccc1-c1cc2c(ccn2CC2CCN(C)CC2)c(N2CCOCC2)n1	·	·	·	62%[176 µM]	·	·
Fc1ccc(Nc2nc(-c3ccccc3)no2)cc1	·	·	·	2%	·	·
C#CCN(C[C@@H]1[C@@H](OC(=O)NCc2ccco2)[C@@H](OC(=O)NCc2ccco2)Cn2c(=O)ccc(=O)n21)S(=O)(=O)c1ccc(C)cc1	-13%	10µM*	-88%	-18%	11%	-4%
